Sampled rows, rich in hits. Any-hit rate of the full collection: about 1.3%.
Gli-Sufu antag: Gli-Sufu pathway antagonism | Sufu-KO-LIGHT fibroblasts, Gli luciferase reporter luminescence | inhibition, % at 5 µM | 0.74% of 340,000 active;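 active means inhibition above about 55%, limit read from the data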
NR2F2 inh: blocks human COUP-TFII nuclear receptor | P24468 | HEK293T NGFI-A luciferase reporter, luminescence | inhibition, % at 8.6 µM | 0.7% of 370,000 active | AID 686940;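 active means inhibition above a per-plate cutoff, mean inhibition of test wells between control levels plus 3 SD, cut at about 38% in these data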;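 further: cells cotransfected with COUP-TFII expression vector driving the NGFI-A reporter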
SRC3 inh: human NCOA3 inhibition | 0.17% of 360,000 active | inhibition, % at 3.6 µM | HEK293 GAL4-SRC3 luciferase reporter, luminescence | Q9Y6Q9;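 active means inhibition above a per-campaign cutoff, the mean of all compounds plus 3 SD, cut at about 60% in these data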;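 further: higher means less SRC3-driven luciferase light from the GAL4 reporter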
LRH-1 inv ag: suppresses constitutive activity of human LRH-1; O00482; HEK293T StAR-luciferase reporter, LRH-1 transfected, 24 h; inhibition, % at 3.6 µM; 0.13% of 360,000 active;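 active means inhibition above the mean inhibition of all tested compounds plus 3 SD, cut at about 73% in these data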
NCOA2 inhibitor: human SRC2 (NCOA2) inhibition. Q15596. HEK293 GAL4-SRC2 luciferase reporter, luminescence. inhibition, % at 9 µM. 0.17% of 370,000 active. AID 651957;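 active means inhibition above the mean inhibition of all tested compounds plus 3 SD, set per campaign, cut at about 52% in these data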
SRC1 inh: inhibits human SRC1 coactivator. Q15788. HEK293 GAL4-SRC1 luciferase reporter, luminescence. inhibition, % at 3.6 µM. 0.12% of 360,000 active. AID 588354;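 active means inhibition above the campaign mean plus 3 SD, with each screening campaign given its own cutoff, cut at about 60% in these data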
Target sequence (Q15788 whole entry, looked up, the tested form may be a part): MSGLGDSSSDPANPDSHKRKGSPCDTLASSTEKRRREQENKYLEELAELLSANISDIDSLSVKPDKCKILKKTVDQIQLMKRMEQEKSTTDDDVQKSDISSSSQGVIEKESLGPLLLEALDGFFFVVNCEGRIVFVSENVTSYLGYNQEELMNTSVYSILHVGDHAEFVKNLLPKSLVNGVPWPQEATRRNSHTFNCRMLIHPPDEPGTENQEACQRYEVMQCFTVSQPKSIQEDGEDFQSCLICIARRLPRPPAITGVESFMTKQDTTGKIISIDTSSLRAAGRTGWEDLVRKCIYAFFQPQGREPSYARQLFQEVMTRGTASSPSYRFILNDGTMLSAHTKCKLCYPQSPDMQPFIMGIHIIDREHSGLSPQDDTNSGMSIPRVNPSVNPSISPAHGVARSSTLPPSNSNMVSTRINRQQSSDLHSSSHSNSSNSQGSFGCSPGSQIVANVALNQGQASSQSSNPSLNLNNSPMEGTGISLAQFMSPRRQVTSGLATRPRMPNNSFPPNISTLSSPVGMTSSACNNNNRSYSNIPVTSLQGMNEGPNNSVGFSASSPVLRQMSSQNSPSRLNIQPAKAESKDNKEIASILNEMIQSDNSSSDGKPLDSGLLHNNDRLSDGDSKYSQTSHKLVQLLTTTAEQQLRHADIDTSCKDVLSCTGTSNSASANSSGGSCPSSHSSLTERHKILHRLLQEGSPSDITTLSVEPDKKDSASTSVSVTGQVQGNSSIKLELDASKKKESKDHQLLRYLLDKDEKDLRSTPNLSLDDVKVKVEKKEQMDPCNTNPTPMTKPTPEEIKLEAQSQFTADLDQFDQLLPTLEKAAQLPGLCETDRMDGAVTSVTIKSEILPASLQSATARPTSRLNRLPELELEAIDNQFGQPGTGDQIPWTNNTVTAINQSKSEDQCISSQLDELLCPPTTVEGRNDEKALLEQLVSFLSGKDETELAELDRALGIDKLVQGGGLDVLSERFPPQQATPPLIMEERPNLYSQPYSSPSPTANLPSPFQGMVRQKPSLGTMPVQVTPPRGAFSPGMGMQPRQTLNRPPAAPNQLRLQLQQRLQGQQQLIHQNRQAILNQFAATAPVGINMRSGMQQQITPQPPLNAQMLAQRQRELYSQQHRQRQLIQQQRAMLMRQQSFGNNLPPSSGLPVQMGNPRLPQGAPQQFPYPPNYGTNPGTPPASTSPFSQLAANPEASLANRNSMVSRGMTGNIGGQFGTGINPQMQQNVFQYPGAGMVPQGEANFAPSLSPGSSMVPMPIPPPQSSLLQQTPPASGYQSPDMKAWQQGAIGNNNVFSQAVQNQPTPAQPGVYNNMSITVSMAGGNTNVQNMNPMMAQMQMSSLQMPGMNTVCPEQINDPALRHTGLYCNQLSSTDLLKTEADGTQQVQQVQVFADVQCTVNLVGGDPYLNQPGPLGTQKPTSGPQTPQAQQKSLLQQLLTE
Gal4-VP16 ctr: inhibits VP16 reporter, flagging COUP-TFII antagonist hits | HEK293 Gal4-VP16 luciferase reporter, luminescence | 25% of 2,500 active | shares compounds with NR2F2 inh | inhibition, % at 8.5 µM; in the data active means inhibition above about 13%
COUP-TFII conf: COUP-TFII (NR2F2) inhibition, confirmation assay | AID 687008 | inhibition, % at 8.5 µM | HEK293 NGFI-A luciferase reporter, luminescence | 45% of 2,500 active | shares compounds with NR2F2 inh;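 active means mean inhibition over three repeats above a set limit taken from the earlier primary screen, cut at about 38% in these data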
Numbers stand for hits; – = inactive; · = no result given.

SMILES	Gli-Sufu antag	NR2F2 inh	SRC3 inh	LRH-1 inv ag	NCOA2 inhibitor	SRC1 inh	Gal4-VP16 ctr	COUP-TFII conf
Cc1ccc(NC(=O)c2ccc(OCc3c(C)noc3C)cc2)cc1C	–	38.1	–	–	–	–	–	–
COc1ccccc1CNC(=O)C[C@H]1CC[C@H]2[C@H](COc3ccc(NS(=O)(=O)c4ccc(C)cc4)cc3C(=O)N2C)O1	·	–	·	·	–	·	·	·
OC(c1ccc(F)cc1)c1nc(-c2ccncc2)cs1 (centres undefined)	·	42	–	–	–	–	–	–
CCCOc1ccccc1N/C(N)=N/c1nc(C)cc(C)n1	–	–	–	–	–	–	·	·
COc1c(C(CC(C)C)OC(C)=O)ccc2c1C(=O)OCc1cc(C)cc(O)c1O2 (centres undefined)	–	49	–	–	–	–	–	–
Cc1cc2nc(C)n(CCCNC(=O)Nc3cccc4ccccc34)c2cc1C	–	38	–	–	–	–	–	–
COCCC(=O)N1CCc2ccc(NC(=O)c3ccc(C(F)(F)F)cc3)cc2C1	–	37.8	–	–	–	–	–	–
COc1ccc(CNC(=O)C2CCCN(c3nc4ccccc4o3)C2)cc1 (centres undefined)	·	–	·	·	–	·	·	·
CCCNC(=O)c1ccc(N2CCC3(CC2)CC(c2cccc(Br)c2)=NO3)c([N+](=O)[O-])c1	–	54	–	–	–	–	–	–
Cc1ccc(-c2csc(=Nc3cccnc3)n2CCCn2ccnc2)cc1C	–	55	–	–	62	63	18	45
COc1ccc(NC(=O)c2ccc(Cl)c(S(=O)(=O)N3CCc4ccccc4C3)c2)cn1	–	68	–	–	–	–	–	–
COc1ccc(CC(/C=C/c2ccc(F)cc2)c2ccccc2)cc1 (centres undefined)	·	–	·	·	–	·	·	·
O=C1CCC[C@H]2C[C@H](NCc3cccc(Cl)c3)CC[C@]23CCCN13	·	–	·	·	·	·	·	·
CN(C)C(=O)c1cccc(-c2cnc3c(NC=O)cc(-c4cccc(C(F)(F)F)c4)cn23)c1	·	46.0	–	–	–	–	–	–
O=C(Nc1c(-c2ccc(F)cc2)nc2ncccn12)C1CC1	·	–	·	·	–	·	·	·
C[C@H]1[C@@H](NC(=O)/C=C/c2ccccc2)CC[C@@]23CCCN2C(=O)CCC[C@@H]13	·	–	·	·	·	·	·	·
CC(CC(=O)Nc1ccc(-c2ccno2)cc1)n1cccn1 (centres undefined)	–	–	–	–	–	–	·	·
O=C(Nc1ccc2nc3n(c(=O)c2c1)CCCCC3)c1c(F)ccc([N+](=O)[O-])c1F	–	43	–	–	71	–	60	79
Cc1cc(C(=O)CSc2nnnn2-c2ccc(O)cc2)c(C)n1Cc1ccc2c(c1)OCO2	–	–	–	–	–	–	·	·
Cc1nc2cc(NC(=O)c3ccc(S(=O)(=O)N(C)c4ccccc4)cc3)ccc2o1	–	49.5	–	–	–	–	–	–
CCOC(=O)[C@]12CCCCC/C=C\1N(Cc1ccc(OC)cc1)C(=O)[C@H]2CC(=O)NCc1cccc(C(F)(F)F)c1	·	–	·	·	–	·	·	·
O=c1cccc2c1c1cc[nH]c3ccc(=O)n2c31	–	45	–	–	–	–	–	–
O=C(/C=C/c1cccs1)NC(=S)NNC(=O)c1ccccc1O	–	59.7	80.4	88.3	–	64.7	21.4	62.8
COc1ccc(NS(=O)(=O)c2ccc(N3CCCCC3)c(NC(=O)C(C)NC(N)=O)c2)cc1 (centres undefined)	–	–	–	–	–	–	·	·
CC1Cc2cc(-c3csc(NC(=O)Cc4ccccc4)n3)ccc2N1S(C)(=O)=O (centres undefined)	–	75	–	–	–	–	–	49
SMILES	Gli-Sufu antag	NR2F2 inh	SRC3 inh	LRH-1 inv ag	NCOA2 inhibitor	SRC1 inh	Gal4-VP16 ctr	COUP-TFII conf
Cc1[nH]cnc1C(=O)N/N=C/c1ccc([N+](=O)[O-])s1	–	–	–	–	–	–	·	·
CN(CC(=O)Nc1ccc(F)cc1)C(=O)c1cccc(S(=O)(=O)N2CCN(c3ccccc3)CC2)c1	–	–	–	–	–	–	·	·
CCOc1cc(CNCc2ccncc2)cc(Br)c1OCc1ccc(F)cc1	–	39	–	–	–	–	–	–
O=C(Cn1cnc([N+](=O)[O-])n1)c1ccccc1	–	–	–	–	–	–	·	·
Cc1ccc(-c2csc3ncnc(N4CCN(Cc5ccccc5)CC4)c23)cc1	–	–	–	–	–	–	·	·
COC(=O)[C@H]1C[C@@]2(C#N)c3ccccc3N(C(=O)OC(C)(C)C)[C@H]2N1C(=O)OC(C)(C)C	·	–	·	·	–	·	·	·
CN1C(=O)/C(=C/c2coc3ccc(O)cc3c2=O)SC1=S	–	–	–	–	–	–	·	·
COC(=O)c1[nH]c2c(c1C)C(=O)CC(c1ccc(OC)cc1)C2 (centres undefined)	–	–	–	–	–	–	·	·
CC(C)(C)c1ccc(-c2nnc3sc(-c4ccccn4)nn23)cc1	–	41.1	–	–	–	–	–	51.9
O=[N+]([O-])c1ccc(CN2[C@H](COCc3ccccc3)C=CS2(=O)=O)cc1	·	–	·	·	–	·	·	·
COC(=O)[C@H](CC(C)C)N(CCCc1cn(Cc2ccccc2)nn1)S(=O)(=O)c1ccccc1Br	·	–	·	·	–	·	·	·
CCN(c1ccc(OC)cc1)c1ncnc2nc[nH]c12	–	38	–	–	–	66	–	–
COc1cccc2c1C(=O)c1c(O)c3c(c(O)c1C2=O)CC(O)(C(=O)CO)CC3OC1CC(N(C)C)C(O)C(C)O1 (centres undefined)	85	45	85	97	58	79	28	–
COC(=O)C12C=C3CC(c4ccc(OC)cc4)=C3C(=O)N1Cc1[nH]c3ccccc3c1C2 (centres undefined)	·	–	·	·	–	·	·	·
O=C(CSc1nc2ccccc2s1)N/N=C/c1ccccc1C(=O)O	–	43	–	–	–	–	–	–
COc1cc(NC(=O)c2cc3ccccc3cc2O)c(OC)cc1Cl	–	–	–	–	–	–	·	·
COC(=O)[C@@H](NC(=O)NCc1ccc(F)cc1)C(C)C	–	–	–	–	–	–	·	·
COC(=O)[C@]12C[C@H](CC(=O)N3CCC(c4ccccc4)CC3)C(=O)N(Cc3cccc4ccccc34)C1=C[C@H](C1CCCC1)O[C@@H]2C	·	–	·	·	–	·	·	·
COCCn1c(C)c(C)c2c(NCCc3ccccc3)ncnc21	–	47	–	–	–	–	–	64
Cc1ccccc1C(=O)OCC(=O)Nc1cccc(S(=O)(=O)N2CCCCC2)c1	·	–	–	–	–	–	·	·
CN(C)S(=O)(=O)c1cccc(NC(=O)c2cccc(S(=O)(=O)N3CCc4ccccc43)c2)c1	–	42.5	–	–	–	–	–	–
CC1CC1C(=O)N1CCC(Oc2cccnc2)CC1 (centres undefined)	·	–	·	·	–	·	·	·
